Drawing on PubChem BioAssay (EPA / NIEHS), this text covers outcome and AC50 for six compounds.

Test [1] has as its target Estrogen receptor (Homo sapiens) (UniProt P03372). Kind of test: ATG_ERa_TRANS: Attagene TRANS-FACTORIAL HepG2 Assay for human Estrogen Receptor alpha (ERa) (AID 2282970). The settings on record: HepG2 Attagene TRANS ERa GAL4 reporter, mRNA. The gist of the method:
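Liver-derived HepG2 cells expressing chimeric nuclear receptor-Gal4 proteins from transient transfection were exposed for 24 hours. Gain of reporter mRNA signal versus DMSO, read by capillary electrophoresis of FAM-labelled PCR products, was recorded.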

Test [2] concerns the target X-box-binding protein 1 (Homo sapiens) (UniProt P17861). Kind of test: ATG_Xbp1_CIS: Attagene CIS-FACTORIAL HepG2 Assay for human X-box Binding Protein 1 (XBP1) (AID 2282972; active means hit-call score of the fitted dose curve at least 0.9, where 1 is the maximum; inactive means score below 0.9). The settings on record: HepG2 XBP1 cis-element reporter, Attagene multiplex; actives raise or lower the signal. The gist of the method: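 Multiplexed cis-reporter readout in transfected HepG2 liver cells. Exposure lasted 24 hours. Activity in either direction was fitted against DMSO as negative control and baseline.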

Test [3] can be described thus: ATG_M_19_TRANS: Attagene TRANS-FACTORIAL HepG2 Assay for M19 Transcription Factor (Internal Marker) (AID 2282974). The settings on record: HepG2 Attagene TRANS-FACTORIAL M19 internal marker reporter. The gist of the method: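 Background-control readout: after 24 h chemical exposure of transfected HepG2 carrying GAL4-driven reporter units, RNA was reverse-transcribed, amplified, fluorescently labeled and sized by capillary electrophoresis; gain-of-signal fit against DMSO.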

Test [4] can be described thus: ATG_GAL4_TRANS: Attagene TRANS-FACTORIAL HepG2 Assay for GAL4 (Internal Marker) (AID 2282976). The settings on record: HepG2 Attagene TRANS GAL4 internal marker reporter. A digest of the protocol:
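First, HepG2 cells were transfected with reporter units under GAL4-UAS control. Next, they were treated with chemical for 24 h. Finally, RNA was reverse-transcribed, PCR-amplified, FAM-labelled and resolved by capillary electrophoresis, with induction scored against DMSO.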

The target in test [5] is Bile acid receptor (Homo sapiens) (UniProt Q96RI1). Kind of test: ATG_FXR_TRANS: Attagene TRANS-FACTORIAL HepG2 Assay for Farnesoid X Receptor (FXR) (AID 2282979).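 Further: hits raise reporter mRNA above DMSO so AC50 marks FXR activation.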 Particulars: HepG2 Attagene TRANS FXR-GAL4 reporter transcription. The gist of the method:
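Transient transfection of HepG2 with multiplexed GAL4-UAS reporter units; exogenous FXR-GAL4 chimera. Dose 24 h → TriZol RNA → oligo(dT) RT → PCR, 6-FAM primer extension, HpaI cut → CE. Gain vs DMSO.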

The target of test [6] is Oxysterols receptor LXR-alpha (Homo sapiens) (UniProt Q13133). Kind of test: ATG_LXRa_TRANS: Attagene TRANS-FACTORIAL HepG2 Assay for human Liver X Receptor alpha (LXRa) (AID 2282980). The settings on record: HepG2 Attagene TRANS reporter, LXRa transactivation. The gist of the method:
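Transfect HepG2 with GAL4-UAS multiplex reporter constructs (TRANS format, chimeric receptor-GAL4); treat 24 h; extract RNA, reverse-transcribe, PCR-amplify, FAM-label, HpaI-digest; resolve fragments by capillary electrophoresis. Upward response vs DMSO.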

Test [7] deals with Oxysterols receptor LXR-beta (Homo sapiens) (UniProt P55055). Kind of test: ATG_LXRb_TRANS: Attagene TRANS-FACTORIAL HepG2 Assay for human Liver X Receptor beta (LXRb) (AID 2282981). Particulars: HepG2 Attagene TRANS GAL4-LXRb reporter, mRNA. The gist of the method: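 Liver-derived HepG2 cells transfected with Gal4-responsive reporters were dosed for 24 h. Activation was scored as rise in reporter mRNA, by RT-PCR and capillary electrophoresis, above DMSO baseline.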

Test [8] deals with Hepatocyte nuclear factor 4-alpha (Homo sapiens) (UniProt P41235). Kind of test: ATG_HNF4a_TRANS: Attagene TRANS-FACTORIAL HepG2 Assay for human Hepatocyte Nuclear Factor 4 alpha (HNF4a) (AID 2282982). Particulars: HepG2 HNF4a transactivation reporter, mRNA readout. The gist of the method:
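Using HepG2 liver cells transfected with GAL4-UAS reporter units, chemical-induced mRNA increases were assessed after 24 hours. Fluorescent RT-PCR fragments were separated by capillary electrophoresis and compared with DMSO negative controls.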

The nature of test [9]: ATG_M_32_TRANS: Attagene TRANS-FACTORIAL HepG2 Assay for M32 Transcription Factor (Internal Marker) (AID 2282984).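 Further: transcript level of a background control reporter unit measured by RT-PCR and capillary electrophoresis.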 Particulars: HepG2 Attagene TRANS M32 internal marker reporter. The gist of the method:
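Fluorescence-detected mRNA induction, HepG2 liver cells, 24 h after dosing. Multiple GAL4-UAS reporter units introduced by transient transfection; background-control endpoint analysed for gain of signal against DMSO.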

The target in test [10] is Transcriptional activator Myb (Homo sapiens) (UniProt P10242). Kind of test: ATG_Myb_CIS: Attagene CIS-FACTORIAL HepG2 Assay for human Myeloblastosis (Myb) Proto-Oncogene Transcription Factor (AID 2282986; active means hit-call score of the fitted dose curve at least 0.9, where 1 is the maximum; inactive means score below 0.9). The settings on record: HepG2 Attagene CIS-FACTORIAL Myb reporter transcription; actives raise or lower the signal. The gist of the method:
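Reporter mRNA is quantified by RT-PCR and capillary electrophoresis 24 h after dosing HepG2 cells transfected with cis-regulated reporter units, which track endogenous transcription factor activity. Gain and loss of signal are fitted versus DMSO baseline.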

Test [11] has as its target Nuclear respiratory factor 1 (Homo sapiens) (UniProt Q16656). Kind of test: ATG_NRF1_CIS: Attagene CIS-FACTORIAL HepG2 Assay for human Nuclear Respiratory Factor 1 (NRF1) Orphan Gene (AID 2282987; active means hit-call score of the fitted dose curve at least 0.9, where 1 is the maximum; inactive means score below 0.9). Particulars: HepG2 NRF1 cis-element reporter, Attagene multiplex; actives raise or lower the signal. A digest of the protocol:
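Endogenous NRF1-driven reporter transcription in transfected HepG2 cells after 24 h treatment. Readout: RT-PCR products, 6-FAM labelled and resolved by capillary electrophoresis; changes fitted both directions relative to DMSO.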

A short description of test [12]: ATG_NFI_CIS: Attagene CIS-FACTORIAL HepG2 Assay for human Nuclear Factor I (NFI) (AID 2282989; active means hit-call score of the fitted dose curve at least 0.9, where 1 is the maximum; inactive means score below 0.9). Particulars: HepG2 cis-regulatory reporter, NFI response element transcription; actives raise or lower the signal. A digest of the protocol: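 Cells: human liver HepG2, transiently transfected with promoter-regulated reporter transcription units. Exposure 24 h. Detection: fluorescent RT-PCR products separated by capillary electrophoresis, normalised to DMSO negative control.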

In test [13] the target is Myc proto-oncogene protein (Homo sapiens) (UniProt P01106). Kind of test: ATG_Myc_CIS: Attagene CIS-FACTORIAL HepG2 Assay for human Myelocytomatosis (Myc) Proto-Oncogene Transcription Factor (AID 2282990; active means hit-call score of the fitted dose curve at least 0.9, where 1 is the maximum; inactive means score below 0.9). Particulars: HepG2, Attagene cis-reporter transcription factor activity; actives raise or lower the signal. The gist of the method:
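HepG2 cells transiently transfected with multiple cis-promoter-driven reporter transcription units, so endogenous TF activity is read. After 24 h compound exposure, reporter mRNA was quantified by RT-PCR, 6-FAM labelling, HpaI digestion and capillary electrophoresis; bidirectional fit versus DMSO.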

A short description of test [14]: ATG_M_06_TRANS: Attagene TRANS-FACTORIAL HepG2 Assay for M06 Transcription Factor (Internal Marker) (AID 2282983).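 Further: reporter transcript level by RT-PCR then capillary electrophoresis fluorescence.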 The settings on record: HepG2 Attagene TRANS M06 internal marker reporter. The gist of the method: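 Background control endpoint: reporter mRNA from transiently transfected HepG2 after 24 h dosing, detected by RT-PCR with capillary electrophoresis fluorescence. Analysed for gain versus DMSO.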

For test [15], the target named is Nuclear receptor subfamily 4 group A member 2 (Homo sapiens) (UniProt P43354). Kind of test: ATG_NURR1_TRANS: Attagene TRANS-FACTORIAL HepG2 Assay for human Nuclear Receptor Related Protein 1 (NURR1) (AID 2282985). Particulars: HepG2 Attagene TRANS reporter, mRNA readout. The gist of the method: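 Chimeric NR-Gal4 proteins were expressed in human HepG2 cells bearing GAL4-UAS reporter units, and induced reporter mRNA was quantified 24 h post-dosing by RT-PCR and capillary electrophoresis.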

Test [16] has as its target Steroid hormone receptor ERR1 (Homo sapiens) (UniProt P11474). Kind of test: ATG_ERRa_TRANS: Attagene TRANS-FACTORIAL HepG2 Assay for human Estrogen-Related Receptor alpha (ERRa) (AID 2282971). Particulars: HepG2 Attagene TRANS reporter, ERRa transactivation. The gist of the method:
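Reporter transcript induction was quantified by RT-PCR and capillary electrophoresis of FAM-labelled, HpaI-cut products after 24 h treatment of HepG2 cells carrying transiently transfected GAL4-UAS reporter units and an exogenous ERRa-Gal4 fusion; activity scored as increase over DMSO.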

Test [17] deals with Androgen receptor (Homo sapiens) (UniProt P10275). Kind of test: ATG_AR_TRANS: Attagene TRANS-FACTORIAL HepG2 Assay for human Androgen Receptor (AR) (AID 2282973). Particulars: HepG2 Attagene TRANS-FACTORIAL AR reporter transcription. A digest of the protocol:
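Steps: transfect HepG2 with multiple GAL4-UAS reporter transcription units (TRANS format, exogenous NR-Gal4 protein); dose 24 h; isolate RNA, reverse-transcribe, PCR-amplify, FAM-label, HpaI-digest; resolve by capillary electrophoresis. Positive direction vs DMSO.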

The target in test [18] is Estrogen-related receptor gamma (Homo sapiens) (UniProt P62508). Kind of test: ATG_ERRg_TRANS: Attagene TRANS-FACTORIAL HepG2 Assay for human Estrogen-Related Receptor gamma (ERRg) (AID 2282977).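 Further: hits increase reporter signal over DMSO so potencies reflect activators.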 The settings on record: HepG2 Attagene TRANS reporter, ERRg transactivation. The gist of the method: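 Readout: fluorescent reporter-mRNA fragments resolved by capillary electrophoresis after RT-PCR and HpaI cut. Cells: transiently transfected HepG2 carrying GAL4-UAS reporters driven by exogenous NR-Gal4 chimeras, dosed 24 h. Activity fitted upward relative to DMSO baseline.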

Records with an inconclusive call do not appear. A structure can be active in one record and inactive in another. The source made the active and inactive calls. How the source made its calls, unless noted: active means hit-call score of the fitted dose curve at least 0.9, where 1 is the maximum; inconclusive means response in the unintended direction; inactive means score below 0.9.

Sequence of Oxysterols receptor LXR-beta (Homo sapiens) (P55055 whole entry, looked up, the tested form may be a part): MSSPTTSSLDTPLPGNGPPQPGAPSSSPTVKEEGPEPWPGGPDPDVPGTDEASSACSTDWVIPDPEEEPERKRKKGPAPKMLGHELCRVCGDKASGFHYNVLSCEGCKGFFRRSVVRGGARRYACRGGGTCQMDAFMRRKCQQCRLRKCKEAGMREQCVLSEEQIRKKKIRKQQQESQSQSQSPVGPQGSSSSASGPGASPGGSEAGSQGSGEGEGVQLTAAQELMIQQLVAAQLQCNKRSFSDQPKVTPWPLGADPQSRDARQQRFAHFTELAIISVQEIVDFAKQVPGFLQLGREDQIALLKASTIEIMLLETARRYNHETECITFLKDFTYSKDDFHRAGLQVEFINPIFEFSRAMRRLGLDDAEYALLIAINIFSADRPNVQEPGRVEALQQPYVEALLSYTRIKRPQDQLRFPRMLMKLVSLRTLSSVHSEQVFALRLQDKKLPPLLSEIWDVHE
Sequence of Bile acid receptor (Homo sapiens) (Q96RI1 whole entry, looked up, the tested form may be a part): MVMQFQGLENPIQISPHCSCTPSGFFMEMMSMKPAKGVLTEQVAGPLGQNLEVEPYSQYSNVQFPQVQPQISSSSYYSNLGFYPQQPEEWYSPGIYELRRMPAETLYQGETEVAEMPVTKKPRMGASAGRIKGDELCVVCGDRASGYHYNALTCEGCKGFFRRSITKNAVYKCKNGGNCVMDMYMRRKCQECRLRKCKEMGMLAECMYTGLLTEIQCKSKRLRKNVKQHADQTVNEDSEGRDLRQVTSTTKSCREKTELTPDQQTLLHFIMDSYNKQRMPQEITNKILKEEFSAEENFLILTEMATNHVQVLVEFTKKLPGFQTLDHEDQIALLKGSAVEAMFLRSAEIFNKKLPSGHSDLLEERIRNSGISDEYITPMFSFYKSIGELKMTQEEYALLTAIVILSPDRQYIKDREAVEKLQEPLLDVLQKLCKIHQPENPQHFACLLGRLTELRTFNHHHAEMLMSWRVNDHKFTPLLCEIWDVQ
Sequence of Myc proto-oncogene protein (Homo sapiens) (P01106 whole entry, looked up): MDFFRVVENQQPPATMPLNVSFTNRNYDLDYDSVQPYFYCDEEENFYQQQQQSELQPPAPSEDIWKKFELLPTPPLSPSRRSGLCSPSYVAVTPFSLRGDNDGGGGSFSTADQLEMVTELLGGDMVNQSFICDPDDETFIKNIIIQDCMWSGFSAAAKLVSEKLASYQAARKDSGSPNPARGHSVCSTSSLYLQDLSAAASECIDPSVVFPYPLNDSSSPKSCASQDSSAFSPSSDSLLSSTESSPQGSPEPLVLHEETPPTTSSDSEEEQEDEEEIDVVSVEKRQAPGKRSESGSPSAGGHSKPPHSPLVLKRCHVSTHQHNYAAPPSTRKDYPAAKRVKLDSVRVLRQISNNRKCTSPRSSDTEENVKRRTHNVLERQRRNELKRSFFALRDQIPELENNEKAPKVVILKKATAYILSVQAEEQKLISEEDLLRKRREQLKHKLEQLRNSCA
Sequence of Nuclear respiratory factor 1 (Homo sapiens) (Q16656 whole entry, looked up): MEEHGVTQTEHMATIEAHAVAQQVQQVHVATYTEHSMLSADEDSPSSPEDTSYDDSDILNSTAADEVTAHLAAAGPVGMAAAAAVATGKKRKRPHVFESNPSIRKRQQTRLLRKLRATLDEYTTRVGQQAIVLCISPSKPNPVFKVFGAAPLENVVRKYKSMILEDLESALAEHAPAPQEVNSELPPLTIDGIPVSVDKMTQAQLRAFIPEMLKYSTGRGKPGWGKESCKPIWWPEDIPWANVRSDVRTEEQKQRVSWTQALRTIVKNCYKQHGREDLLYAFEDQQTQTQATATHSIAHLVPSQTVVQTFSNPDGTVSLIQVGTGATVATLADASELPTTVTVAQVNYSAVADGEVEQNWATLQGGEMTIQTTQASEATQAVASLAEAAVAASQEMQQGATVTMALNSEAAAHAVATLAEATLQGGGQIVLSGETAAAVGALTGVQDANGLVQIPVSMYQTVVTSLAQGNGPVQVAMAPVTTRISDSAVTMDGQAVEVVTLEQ
Sequence of Transcriptional activator Myb (Homo sapiens) (P10242 whole entry, looked up): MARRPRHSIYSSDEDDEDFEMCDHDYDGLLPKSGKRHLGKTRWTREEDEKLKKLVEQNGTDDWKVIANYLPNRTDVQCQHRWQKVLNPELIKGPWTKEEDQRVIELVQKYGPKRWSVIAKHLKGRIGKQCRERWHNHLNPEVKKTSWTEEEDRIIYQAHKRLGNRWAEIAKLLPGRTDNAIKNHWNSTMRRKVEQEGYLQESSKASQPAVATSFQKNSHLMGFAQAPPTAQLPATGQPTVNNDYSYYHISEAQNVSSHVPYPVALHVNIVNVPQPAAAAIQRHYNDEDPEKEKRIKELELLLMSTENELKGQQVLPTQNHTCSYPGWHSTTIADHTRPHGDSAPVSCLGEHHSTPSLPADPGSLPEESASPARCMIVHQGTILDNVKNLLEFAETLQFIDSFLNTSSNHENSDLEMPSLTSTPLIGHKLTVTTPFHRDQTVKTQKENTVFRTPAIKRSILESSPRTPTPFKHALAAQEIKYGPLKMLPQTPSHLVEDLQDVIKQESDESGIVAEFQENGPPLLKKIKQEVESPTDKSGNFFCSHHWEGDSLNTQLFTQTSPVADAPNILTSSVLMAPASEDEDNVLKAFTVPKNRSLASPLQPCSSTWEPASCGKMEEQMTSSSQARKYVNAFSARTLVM
Sequence of X-box-binding protein 1 (Homo sapiens) (P17861 whole entry, looked up): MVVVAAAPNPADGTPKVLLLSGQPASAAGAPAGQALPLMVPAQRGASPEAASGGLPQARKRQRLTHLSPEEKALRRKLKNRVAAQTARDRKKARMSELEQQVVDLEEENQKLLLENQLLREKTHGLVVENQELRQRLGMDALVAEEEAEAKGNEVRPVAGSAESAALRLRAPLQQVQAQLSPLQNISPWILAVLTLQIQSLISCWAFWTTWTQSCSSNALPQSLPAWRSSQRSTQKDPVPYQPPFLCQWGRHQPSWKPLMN
Sequence of Estrogen receptor (Homo sapiens) (P03372 whole entry, looked up, the tested form may be a part): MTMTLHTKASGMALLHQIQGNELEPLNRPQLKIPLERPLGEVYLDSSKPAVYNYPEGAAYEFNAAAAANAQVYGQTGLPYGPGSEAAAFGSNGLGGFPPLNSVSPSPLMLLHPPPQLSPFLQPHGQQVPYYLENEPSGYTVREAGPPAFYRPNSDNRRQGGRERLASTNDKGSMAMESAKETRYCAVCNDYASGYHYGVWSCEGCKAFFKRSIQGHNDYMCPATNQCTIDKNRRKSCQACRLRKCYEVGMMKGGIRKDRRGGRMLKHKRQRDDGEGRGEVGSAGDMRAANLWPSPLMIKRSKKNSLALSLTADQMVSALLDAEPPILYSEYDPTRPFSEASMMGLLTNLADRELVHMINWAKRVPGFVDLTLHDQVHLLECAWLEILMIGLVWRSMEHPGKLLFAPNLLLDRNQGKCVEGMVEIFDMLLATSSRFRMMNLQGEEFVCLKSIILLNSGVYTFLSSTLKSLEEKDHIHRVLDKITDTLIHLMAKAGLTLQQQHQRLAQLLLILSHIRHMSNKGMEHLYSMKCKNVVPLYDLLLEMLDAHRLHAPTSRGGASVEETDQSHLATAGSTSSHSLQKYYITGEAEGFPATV
Sequence of Oxysterols receptor LXR-alpha (Homo sapiens) (Q13133 whole entry, looked up, the tested form may be a part): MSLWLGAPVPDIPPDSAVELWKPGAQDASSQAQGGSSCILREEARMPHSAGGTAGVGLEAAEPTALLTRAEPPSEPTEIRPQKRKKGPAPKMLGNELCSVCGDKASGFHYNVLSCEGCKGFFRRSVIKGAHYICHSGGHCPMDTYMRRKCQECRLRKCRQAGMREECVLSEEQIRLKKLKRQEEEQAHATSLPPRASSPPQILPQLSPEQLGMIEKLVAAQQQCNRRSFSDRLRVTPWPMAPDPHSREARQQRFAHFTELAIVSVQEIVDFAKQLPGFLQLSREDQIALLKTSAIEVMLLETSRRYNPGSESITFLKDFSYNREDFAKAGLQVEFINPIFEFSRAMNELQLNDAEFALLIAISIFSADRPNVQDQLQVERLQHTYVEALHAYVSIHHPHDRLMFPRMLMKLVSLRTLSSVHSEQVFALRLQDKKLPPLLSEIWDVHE
Sequence of Nuclear receptor subfamily 4 group A member 2 (Homo sapiens) (P43354 whole entry, looked up, the tested form may be a part): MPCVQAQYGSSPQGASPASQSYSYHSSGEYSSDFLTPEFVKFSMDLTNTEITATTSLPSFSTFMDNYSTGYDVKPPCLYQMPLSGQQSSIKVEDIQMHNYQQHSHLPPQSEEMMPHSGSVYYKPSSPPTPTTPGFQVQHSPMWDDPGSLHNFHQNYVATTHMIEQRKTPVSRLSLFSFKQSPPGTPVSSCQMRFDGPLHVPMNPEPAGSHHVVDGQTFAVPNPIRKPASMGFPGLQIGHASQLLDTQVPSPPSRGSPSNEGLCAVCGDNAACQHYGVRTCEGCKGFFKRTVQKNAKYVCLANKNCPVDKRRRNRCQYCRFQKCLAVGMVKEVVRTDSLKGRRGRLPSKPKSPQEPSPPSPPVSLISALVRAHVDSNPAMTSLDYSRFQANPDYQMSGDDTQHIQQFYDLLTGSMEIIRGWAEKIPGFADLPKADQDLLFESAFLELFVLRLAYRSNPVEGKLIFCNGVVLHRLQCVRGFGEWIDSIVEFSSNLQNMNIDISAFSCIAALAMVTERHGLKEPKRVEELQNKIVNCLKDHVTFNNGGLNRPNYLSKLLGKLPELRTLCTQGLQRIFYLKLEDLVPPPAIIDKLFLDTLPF
Sequence of Hepatocyte nuclear factor 4-alpha (Homo sapiens) (P41235 whole entry, looked up, the tested form may be a part): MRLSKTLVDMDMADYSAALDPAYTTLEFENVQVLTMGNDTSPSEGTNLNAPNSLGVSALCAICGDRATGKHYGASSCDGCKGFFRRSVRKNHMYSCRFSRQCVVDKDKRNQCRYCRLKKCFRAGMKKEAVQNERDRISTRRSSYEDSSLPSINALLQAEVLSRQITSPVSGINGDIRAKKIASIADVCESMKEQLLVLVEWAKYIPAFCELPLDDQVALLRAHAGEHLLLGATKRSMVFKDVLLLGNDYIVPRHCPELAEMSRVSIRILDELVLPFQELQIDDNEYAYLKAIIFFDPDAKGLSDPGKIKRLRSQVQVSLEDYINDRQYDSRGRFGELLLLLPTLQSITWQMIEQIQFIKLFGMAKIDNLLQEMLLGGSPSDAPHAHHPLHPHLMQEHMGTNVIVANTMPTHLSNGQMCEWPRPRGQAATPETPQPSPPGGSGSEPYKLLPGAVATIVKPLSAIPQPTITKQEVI

Regarding `C[N+](C)(C)Cc1ccccc1`, the call in [1], in test [2], in test [3], in test [4], in test [5] and in test [6] was inactive. Besides, the compound was classed as inactive in test [7], in test [8], in [9], in test [10], in test [11] and in [12]. The result in test [13] was inactive.
For the compound `O=NN1CCOCC1`, the call in test [1], in test [2], in [4], in test [14], in test [15] and in test [10] was inactive. Moreover, the result in [11], in test [12] and in [13] was inactive.
For the compound `CCOP(=O)(OCC)SCCSCC`, the call in test [1], in test [16], in test [2], in test [6], in [14] and in test [9] was inactive. The call in test [10], in test [12] and in [13] was inactive.
For `CCCCCCCCCCCCCl`, the compound was classed as inactive in [1], in [2], in test [3], in test [6], in test [7] and in [9]. The compound was called inactive in test [10], in test [11], in test [12] and in test [13].
Turning to `[Cl][Sn]([c]1ccccc1)([c]1ccccc1)[c]1ccccc1`, the compound was called inactive in [1], in [17], in test [18], in [5], in test [7] and in test [14]. In addition, the AC50 was 242 nM (active) in [2]; 6.88 nM (active) in test [15]; 1530 nM (active) in test [10]; 216 nM (active) in test [11]; 228 nM (active) in test [12]; 1400 nM (active) in test [13].
In the case of `CCCCOC(C)=O`, the compound was called inactive in [1], in test [2], in [3], in test [4], in test [5] and in [6]. The outcome in test [8], in test [9], in [10], in test [11], in [12] and in test [13] was inactive. Moreover, in [10], the AC50 is 100000 nM (active).

The term AC50 denotes the concentration giving half of the maximal activity seen.
